Screening data: PubChem, several laboratories
PfHsp90 yeast 2: reduces growth (ATP signal) of yeast expressing P. falciparum Hsp90; S. cerevisiae expressing PfHsp90, BacTiter-Glo ATP, 48 h; yeast lacking PDR1 and PDR3 efflux regulators; inhibition, % at 9.4 µM; 310,000 compounds, 0.32% hits;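 active = every replicate shows inhibition above about 80%, whatever the replicate mean, limit read from the data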
tim10-1 inh: tim10-1 yeast growth inhibition. 330,000 compounds, 2.2% hits. inhibition, % at 20 µM. AID 463190. S. cerevisiae tim10-1 ts strain growth, BacTiter-Glo, 24 h;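 active = inhibition of at least 40%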;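 note: mutant grown at 25 °C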
TIM10 inh: inhibits growth of TIM10 yeast strain. S. cerevisiae TIM10 strain growth, BacTiter-Glo luminescence, 24 h. inhibition, % at 10 µM. 330,000 compounds, 1.4% hits. AID 463195;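 active = inhibition of 40% or more at the single tested concentration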;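 note: wild-type TIM10 isogenic control strain grown at permissive 25 °C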
tim23-1 inh: growth inhibitors of tim23-1 mutant yeast. 330,000 compounds, 1.3% hits. AID 463212. S. cerevisiae tim23-1 growth, BacTiter-Glo luminescence, 24 h. inhibition, % at 20 µM;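 active = growth inhibition of the mutant yeast at or above 50%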;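 note: temperature-sensitive mutant grown at 25 °C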
SKKanGAS inh: SKKanGAS growth inhibition; S. pyogenes SKKanGAS, kanamycin growth, BacTiter-Glo, 6 h; inhibition, % at 7.5 µM; 300,000 compounds, 1.3% hits;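 active = mean replicate score, as percent of positive control median, at least 50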;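 note: strain carries kanamycin resistance gene driven by streptokinase promoter and grows in 40 µg/ml kanamycin; loss of luminescence reflects streptokinase promoter inhibition or plain growth inhibition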
NALP1 inh: blocks the NALP1 inflammasome reconstituted in yeast; S. cerevisiae NALP1/ASC/caspase-1 growth, X-gal OD620, 72 h; inhibition, % at 10 µM; 280,000 compounds, 0.61% hits; in the data active = inhibition mostly above about 24%, no sharp cut-off; inactive = mostly below about 32%
tim10-1 conf: tim10-1 yeast growth inhibition, confirmed; shares compounds with tim10-1 inh; S. cerevisiae tim10-1 ts strain growth, BacTiter-Glo, 24 h; inhibition, % at 20 µM; 7,400 compounds, 56% hits;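 active = inhibition of yeast growth at or above a set limit in either of two repeat tests at 20 µM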;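 note: tim10-1 mutant grown at permissive 25 °C to find synthetic lethal compounds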
Of the large screens only hits and unclear results are named; the others gave an inactive call (follow-up assays come after a bar, where shown). Sampled rows, rich in hits. Any-hit rate of the full collection: about 4.8%.

O=C(Nc1cccc2ccccc12)NC1CCCc2ccccc21 (stereo not given)	none
COc1ccc(-c2sc3cc4c(cc3c2C#CC2(N)CCCCC2)OCO4)cc1	tim10-1 inh 48 (no result: SKKanGAS inh, NALP1 inh) | tim10-1 conf 44
CCc1ccc(S(=O)(=O)NCc2cn3cccc(C)c3n2)s1	none
Cc1cc(C)cc(NC(=S)N2CC(C)OC(C)C2)c1 (stereo not given)	none (no result: SKKanGAS inh)
CCOC(=O)/C(C#N)=C/c1c(N2CCN(c3ccccc3)CC2)nc2ccccn2c1=O	tim10-1 inh 43.6 | tim10-1 conf inactive
CN1/C(=C/c2cccc[n+]2CCO)Sc2ccccc21	none
CCN(CC)S(=O)(=O)c1cccc(C(=O)OC2CC(C)OC2=O)c1 (stereo not given)	none
CN(C)CCNc1ncnc2ccccc12	none
CCOC(=O)c1c(NC(=O)CSc2nnc(CNc3ccc(OC)cc3)n2C)sc(C)c1C	tim10-1 inh 40.6 (no result: PfHsp90 yeast 2) | tim10-1 conf inactive
Cc1c(Cl)cccc1NC(=O)c1nc(C)n(-c2cc(OC(C)C)c(Cl)cc2Cl)n1	tim10-1 inh 43.1 | tim10-1 conf inactive
Cc1ccc2cc(CN(CCN(C)C)C(=S)Nc3ccccc3)c(=O)[nH]c2c1C	tim10-1 inh 40 (no result: PfHsp90 yeast 2) | tim10-1 conf inactive
Cc1nnc(N2C(=O)C(O)=C(C(=O)c3ccco3)C2c2ccc(C(C)(C)C)cc2)s1 (stereo not given)	none
O=[N+]([O-])c1cc(CN2CCN(c3cccc(C(F)(F)F)c3)CC2)c2cccnc2c1O	PfHsp90 yeast 2 99.0, tim10-1 inh 47.7, SKKanGAS inh 94.7 | tim10-1 conf inactive
COCCOc1ccc(C(F)(F)F)cc1NC(=O)CN1C(=O)NC2(CCc3ccccc32)C1=O (stereo not given)	none (no result: NALP1 inh)
CCOC(=O)c1c(C)[nH]c(C)c1C(=O)COC(=O)c1cc2ccccc2cc1O	tim10-1 inh 47 | tim10-1 conf inactive
COc1ccc(Cl)cc1NC(=S)Nc1cccnc1	none
O=C(CSc1ccccc1C(=O)NCc1ccccc1)NC12CC3CC(CC(C3)C1)C2	tim10-1 inh 40.0 | tim10-1 conf 31.8
FC(F)C(F)(F)C(F)(F)C(F)(F)c1cc(-c2ccccc2)n[nH]1	tim10-1 inh 48 | tim10-1 conf 30
COc1cccc(/C=N/Nc2nc(Nc3ccccc3)nc(-n3nc(C)cc3C)n2)c1O	tim10-1 inh 45, SKKanGAS inh 98 (no result: PfHsp90 yeast 2) | tim10-1 conf inactive
COc1cccc(/C=N/NC(=O)C(=O)NCc2cccnc2)c1	none
O=C(Nc1ccccc1Cl)C(Cl)C(=O)c1ccccc1 (stereo not given)	tim10-1 inh 42 (no result: SKKanGAS inh) | tim10-1 conf 31
O=C(Nc1nnc(C2=COCCO2)o1)c1ccc(Cl)cc1	tim10-1 inh 57 | tim10-1 conf 32
COc1ccc(-n2nc(C(=O)NCc3ccco3)c3c4ccccc4n(C)c3c2=O)cc1	none (no result: PfHsp90 yeast 2)
Cc1nc2cc(C(=O)OCC(=O)NC34CC5CC(CC(C5)C3)C4)ccc2n1-c1ccccc1	tim10-1 inh 40.2 (no result: NALP1 inh) | tim10-1 conf 31.9
Nc1nc(N)c(C=Nc2ccc(Br)cc2)c(Nc2ccc(Br)cc2)n1	tim10-1 inh 57, SKKanGAS inh 100 | tim10-1 conf 32
CC1Cc2ccccc2N1C(=O)COC(=O)c1c2c(nc3ccccc13)CCCCC2 (stereo not given)	tim10-1 inh 40.8 (no result: NALP1 inh) | tim10-1 conf 36.4
Cc1ccc2oc(C(=O)N3CCN(Cc4ncccc4C)CC3)c(C)c2c1	tim10-1 inh 41 | tim10-1 conf inactive
Fc1ccc(NC(=S)Nc2ccccc2N2CCOCC2)cc1Cl	tim10-1 inh 44.2 | tim10-1 conf 38.8
N/C(=N\OC(=O)CCCOc1ccccc1)c1ccc([N+](=O)[O-])cc1	tim10-1 inh 54.8 | tim10-1 conf 41.8
O=C(c1cc(COc2cccc3cnccc23)on1)N1CCC(c2ccccc2Cl)C1 (stereo not given)	tim10-1 inh 51.1 | tim10-1 conf inactive
CC(CC(=O)Nc1ncc([N+](=O)[O-])s1)c1ccccc1 (stereo not given)	tim10-1 inh 43 (no result: PfHsp90 yeast 2, SKKanGAS inh) | tim10-1 conf 52
CCN(CC)CCN(C(=O)c1ccc2c(c1)CCCC2)c1nc2ccc(F)cc2s1	none
CC1CCC(NC(=O)c2cc3c(=O)n(C)c4ccccc4c3n2C)CC1 (stereo not given)	tim10-1 inh 40 (no result: PfHsp90 yeast 2) | tim10-1 conf inactive
Cc1ccc2c(c1)c1c3n2CCN(C(=O)CCl)C3CCC1 (stereo not given)	tim10-1 inh 43.2 | tim10-1 conf inactive
O=C1CCCC2=C1C(c1ccc(O)cc1)c1c(ccc3ccccc13)N2 (stereo not given)	none
CCCn1nc(NS(C)(=O)=O)c2cc3cccc(C)c3nc21	tim10-1 inh 42 (no result: PfHsp90 yeast 2) | tim10-1 conf 35
CCCOc1ccc(N2C(=O)CC(NNC(=O)c3ccc(COc4ccccc4)o3)C2=O)cc1 (stereo not given)	none
CC(NC(=O)c1ccc2c(c1)S(=O)(=O)N=C1CCCCCN12)c1ccc(S(N)(=O)=O)cc1 (stereo not given)	none
Cc1ccc(S(=O)(=O)CCC(=O)Nc2sccc2C(N)=O)cc1	none (no result: SKKanGAS inh, NALP1 inh)
CC(OC(=O)C1CCCCC1)C(=O)Nc1cccc([N+](=O)[O-])c1 (stereo not given)	none (no result: SKKanGAS inh, NALP1 inh)
FC(F)(F)c1cnc(Nc2ccc(N3CCOCC3)cc2)c(Cl)c1	tim10-1 inh 44.4 | tim10-1 conf inactive
COc1cc(/C=C2/SC(=S)N(CCC(=O)Nc3ccccc3)C2=O)cc(OC)c1OC	none
Oc1ccc2nnc3c(Br)cnn3c2c1	none
Cc1ccc(C(=O)NCCCC(=O)O)o1	none
Cn1ccc(NC(=O)Nc2cccc(C(F)(F)F)c2)n1	none
CCc1ccc(CN(C)C(=O)c2cc(COc3cccc4cnccc34)on2)cc1	tim10-1 inh 44.3 | tim10-1 conf inactive
CNCc1ccccc1Sc1cccc2ccccc12	tim10-1 inh 41 | tim10-1 conf inactive
CC(C)CCn1nnnc1C(c1ccccc1)N1CCC(C(N)=O)CC1 (stereo not given)	none
CC1=NN(c2nc(-c3ccc(Cl)cc3)cs2)C(=O)C1	tim10-1 inh 63 | tim10-1 conf 29
CC(=O)C[C@@H](O)CC(=O)[C@@H]1OC(=O)CC/C=C\Cc2ccccc21	none (no result: SKKanGAS inh, NALP1 inh)
CCCOc1ccc(N2C(=O)CC(SCCN)C2=O)cc1 (stereo not given)	tim10-1 inh 42 | tim10-1 conf inactive
N#CC(C#N)=CC1=C2OC(c3ccccc3)=CC(c3ccccc3)=C2CCC1	tim10-1 inh 48 | tim10-1 conf inactive
CC(C)(C)Cc1nc2ccccc2n1CCc1ccccc1	tim10-1 inh 41 | tim10-1 conf inactive
O=C(COC(=O)c1cc[n+]([O-])cc1)Nc1ccc(Br)cc1	none (no result: SKKanGAS inh, NALP1 inh)
CSc1nnc(-c2cccc(NC(=S)NN)c2)o1	tim10-1 inh 49 | tim10-1 conf inactive
CCOc1ccc(NC(=S)NCCCc2ccccc2)cc1	none (no result: PfHsp90 yeast 2)
CC1(C)CC(=O)C2=C(C1)OC1=C(C(=O)CC(C)(C)C1)C2c1ccc(O)cc1O	tim10-1 inh 44 | tim10-1 conf 35
